PubChem BioAssay AID720597 (Broad Institute, 2013)
Potency and affinity values are given separately.

Each molecule was assayed against NAD-dependent protein deacylase sirtuin-5, mitochondrial (Homo sapiens) (UniProt Q9NXA8) (assay: SIRT5 deacylase inhibitors, dose response, biochemical, fluorescence imaging, cherry-pick, set 6 (AID 720597;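 also: lower AMC signal can also come from blocking the trypsin step; 0% = median of neutral control wells and -100% = median of positive control wells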)). Conditions: Purified SirT5, succinyl-peptide-AMC/trypsin fluorescence; series mostly up to 15 µM; activity change, negative = inhibition: at the top concentration;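 active = fitted half-maximal dose no more than twice the top valid tested dose, for compounds that lower signal; inconclusive = fit invalid, or curve flat with activity between -70 and -30; inactive = potency past limit, curve flat within ±30, or signal increasing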.
Sequence of NAD-dependent protein deacylase sirtuin-5, mitochondrial (Homo sapiens) (Q9NXA8 whole entry, looked up): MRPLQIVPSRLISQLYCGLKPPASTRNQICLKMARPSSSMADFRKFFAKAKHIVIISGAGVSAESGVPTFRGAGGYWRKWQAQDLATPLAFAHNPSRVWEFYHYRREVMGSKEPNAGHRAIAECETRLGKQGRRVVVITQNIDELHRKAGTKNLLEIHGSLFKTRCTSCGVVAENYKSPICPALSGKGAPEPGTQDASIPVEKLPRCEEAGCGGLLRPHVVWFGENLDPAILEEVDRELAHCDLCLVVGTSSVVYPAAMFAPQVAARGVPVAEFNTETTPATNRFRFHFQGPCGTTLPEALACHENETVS

Activity change, negative = inhibition, inactive:
C[C@@H]1CCCCO[C@@H](CN(C)CC2CCCCC2)[C@H](C)CN([C@H](C)CO)C(=O)c2cc(NC(=O)CCCCCC(=O)Nc3ccccc3N)ccc2O1 -23.9% [at 16 µM]
COc1ccc(S(=O)(=O)N(C)C[C@H]2OCCCC[C@H](C)Oc3ccc(NS(=O)(=O)c4ccc(F)cc4)cc3C(=O)N([C@@H](C)CO)C[C@H]2C)cc1 -27.1%
C[C@H](CO)N1C[C@H](C)[C@H](CN(C)Cc2ccc(C(F)(F)F)cc2)Oc2c(NC(=O)c3nc4ccccc4s3)cccc2C1=O -9.92%
C[C@@H]1CN([C@H](C)CO)C(=O)c2c(c3ccccc3n2C)-c2ccccc2CO[C@@H]1CN(C)S(=O)(=O)c1ccc(C(F)(F)F)cc1 5.77%
C[C@H]1CCCCO[C@@H](CN(C)Cc2ccc(C(F)(F)F)cc2)[C@@H](C)CN([C@@H](C)CO)C(=O)c2cc(NS(=O)(=O)c3ccc(F)cc3)ccc2O1 -29.9%
C[C@@H]1CN([C@H](C)CO)C(=O)c2cc(Br)cnc2O[C@@H]1CN(C)Cc1cncnc1 -2.29% [at 13.5 µM]
COc1cccc(CN2[C@@H](CO)[C@H](c3ccccc3)C23CN(C(=O)C2CCCC2)C3)c1 -11.3%
O=C(NCC[C@@H]1CC[C@H](NS(=O)(=O)c2cccc(F)c2)[C@H](CO)O1)C1CCOCC1 5.5%
C[C@H](CO)N1C[C@H](C)[C@@H](CN(C)Cc2ccccc2C(F)(F)F)OCc2ccccc2-c2ccccc2C1=O -29.4%
COc1ccc(NC(=O)N(C)C[C@H]2Oc3cc(C#CCC(C)C)ccc3S(=O)(=O)N([C@@H](C)CO)C[C@@H]2C)cc1 29%
COc1ccc(S(=O)(=O)N(C)C[C@H]2Oc3cc(C#CC4CCCC4)ccc3S(=O)(=O)N([C@@H](C)CO)C[C@@H]2C)cc1 7.83%
Cc1ccc(S(=O)(=O)N(C)C[C@@H]2OCCCC[C@@H](C)Oc3ccc(NS(=O)(=O)c4ccc(Cl)cc4)cc3C(=O)N([C@H](C)CO)C[C@H]2C)cc1 -25.3%
C[C@@H]1CN([C@@H](C)CO)C(=O)c2cc(NS(=O)(=O)c3ccccc3)ccc2O[C@@H](C)CCCCO[C@@H]1CN(C)Cc1ccc(C(F)(F)F)cc1 16.1%
CCC(=O)N(C)C[C@@H]1[C@@H](c2ccc(-c3ccccc3F)cc2)[C@H](CO)N1C(C)=O -1.46%
Cc1ccc(S(=O)(=O)Nc2ccc3c(c2)C(=O)N([C@H](C)CO)C[C@H](C)[C@@H](CN(C)Cc2ccc(Cl)c(Cl)c2)OCCCC[C@H](C)O3)cc1 -10.7%
COc1ccc(S(=O)(=O)Nc2ccc3c(c2)C(=O)N([C@@H](C)CO)C[C@H](C)[C@@H](CN(C)Cc2ccc(C(F)(F)F)cc2)OCCCC[C@@H](C)O3)cc1 -1.58%
CCCNC(=O)N1CC2(C1)[C@H](c1ccccc1)[C@H](CO)N2Cc1cccc(F)c1 -7.43%
COc1ccc(S(=O)(=O)N(C)C[C@@H]2Oc3ncc(C#CCN(C)C)cc3C(=O)N([C@H](C)CO)C[C@@H]2C)cc1 -13.5%
COc1ccc(S(=O)(=O)N(C)C[C@@H]2OCCCC[C@@H](C)Oc3ccc(NS(=O)(=O)c4ccc(F)cc4)cc3C(=O)N([C@@H](C)CO)C[C@H]2C)cc1 -22.5%
C[C@H](CO)N1C[C@H](C)[C@@H](CN(C)Cc2ccc(C(F)(F)F)cc2)OCCCC[C@H](C)Oc2ccc(NS(=O)(=O)c3cccs3)cc2C1=O -3.35%
Cn1cnc(S(=O)(=O)N[C@H]2CC[C@@H](CC(=O)Nc3ccccc3)O[C@@H]2CO)c1 17%
C[C@@H]1CN([C@@H](C)CO)C(=O)Cc2cc(NS(=O)(=O)c3ccc(Cl)cc3)ccc2O[C@H]1CN(C)Cc1ccc(Cl)c(Cl)c1 5.95%
CS(=O)(=O)Nc1ccc2c(c1)[C@H]1C[C@@H](CC(=O)NCCc3ccccc3)O[C@@H](CO)[C@H]1O2 -16.6%
CC(C)CC#Cc1ccc2c(c1)O[C@H](CN(C)C(=O)C1CCCCC1)[C@@H](C)CN([C@H](C)CO)S2(=O)=O 9.78%
C[C@@H]1CN([C@@H](C)CO)C(=O)c2cc(NC(=O)Nc3cccc4ccccc34)ccc2O[C@@H](C)CCCCO[C@@H]1CN(C)S(=O)(=O)c1ccc(Cl)cc1 7.77%
COc1ccc(NC(=O)N(C)C[C@H]2Oc3cc(C#CCC(C)C)ccc3S(=O)(=O)N([C@@H](C)CO)C[C@H]2C)cc1 10.4%
C[C@H]1CN([C@@H](C)CO)S(=O)(=O)c2ccc(-c3cccc(F)c3)cc2O[C@H]1CN(C)S(=O)(=O)c1ccc(F)cc1 7.74%
